# Laboratory results as given in the supplement of paper PMC8387472.
# Compound: COc1ccccc1-c1cc(Nc2cccc(CS(N)(=O)=O)c2)ncn1
# Test: fraction of microhomology deletions among edited reads; higher = more MH deletions
# Settings: mESC; 2uM; 72 h treatment, harvest day 5
row,Target,fraction of microhomology deletions among edited reads
1,"32.0 (DMSO control at this site: 1-bp insertion 0.03, MH deletion 0.85, edited 0.898) AGAAGTCCAGGATCAGGGGGACTGGGGTCGGGAGGGTGGGGCAGGAAGGAAGCCAGAATCA",0.93
2,"26.0 (DMSO control at this site: 1-bp insertion 0.518, MH deletion 0.262, edited 0.026) AGGGCGCGCCCCACGCACTCTGCGGCAAGTCCCTCTGCGGCAAGTCCTCGGCCCGGAAGAC",0.295
3,"34.0 (DMSO control at this site: 1-bp insertion 0.184, MH deletion 0.385, edited 0.103) ATTATAGGACCCTGAGGGAGCAGAGATGTGGGAATGGGGGCCGAGCCAATTGTGATGTAAG",0.502
4,"18.0 (DMSO control at this site: 1-bp insertion 0.114, MH deletion 0.789, edited 0.094) GCGCAAGTGCATAAGTTTTTCTTAAGGCGTGCCTTTAAGGCGTGCCTTTGTCGGTCCTGGA",0.779
5,"41.0 (DMSO control at this site: 1-bp insertion 0.022, MH deletion 0.754, edited 0.115) AAAGAGACAGCAGGTATGAATCCATCTTCCTGACCCTTGGGACCAGCCGGGGCAGTGAAGC",0.733
6,"47.0 (DMSO control at this site: 1-bp insertion 0.095, MH deletion 0.585, edited 0.118) GAGTGGTCCCGAGCCAGGAACTGTGTGTGTTGCAGGGGGGCAGTAACTCCCCAACTCCCTC",0.469
7,"35.0 (DMSO control at this site: 1-bp insertion 0.01, MH deletion 0.72, edited 0.098) CCACTTTTAGAGAGGGTGAAAATCATCAGTTATCATCAGGGCAACAAATTGCTTTCTCCTA",0.724
8,"16.0 (DMSO control at this site: 1-bp insertion 0.172, MH deletion 0.29, edited 0.05) CGGACTGCACACATGGGTAGGATCGTGCACGCGAGGTAGGATCGTGCACGCGAAGTTATTC",0.282
9,"19.0 (DMSO control at this site: 1-bp insertion 0.121, MH deletion 0.101, edited 0.057) TCTGCAGGGGTCGGAACCCGGGGGCTAGGGCTATCCCGGGGGCTAGGGCTATTAGCGAACC",0.149
10,"22.0 (DMSO control at this site: 1-bp insertion 0.573, MH deletion 0.229, edited 0.045) CTGATGGTTGAAGGATTTAGCCGGGGTCCTAGACGCCGGGGTCCTAGACGAAAGGGCCACG",0.163
11,"38.0 (DMSO control at this site: 1-bp insertion 0.063, MH deletion 0.487, edited 0.17) GGGCTGGGTGCTAAAATGAGGAGCTCCAAGAAGACTGAGGTGAACCTGGAGGCCCCTGAGC",0.46
12,"5.0 (DMSO control at this site: 1-bp insertion 0.214, MH deletion 0.567, edited 0.105) CGCTGACCCGAGACCTACGCGAACCGAAATCGGCGACCGGTGCGCAAGCAGGGCTGGCGTC",0.519
13,"1.0 (DMSO control at this site: 1-bp insertion 0.521, MH deletion 0.323, edited 0.141) GTGTCACAGTGCACGAGTGACGGGATAATGTGCTGACAGGTAATTGATAGGCTTCCAACTT",0.224
14,"0.0 (DMSO control at this site: 1-bp insertion 0.463, MH deletion 0.339, edited 0.14) AGGATTACCGAGACCTACGCGAACCGAAATCGCTGTCCGGTGCGCAAGCAGGGCTGGCGTC",0.294
15,"3.0 (DMSO control at this site: 1-bp insertion 0.109, MH deletion 0.149, edited 0.09) TGCTAGCGCCCCCACAAAGCGGACCAGCCAGCACTATAGGGAATAAGGCCAACTTGCACCC",0.178
16,"7.0 (DMSO control at this site: 1-bp insertion 0.128, MH deletion 0.374, edited 0.098) TACTCAACCGAGACCTACGCGAACCGAAATCGTATGCCGGTGCGCAAGCAGGGCTGGCGTC",0.393
17,"39.0 (DMSO control at this site: 1-bp insertion 0.328, MH deletion 0.371, edited 0.204) CTGCACAGTCACTTAGGATAGGAGAAGATGATGTATAGGGTTTAGTGGGAGATGTTGCAAG",0.303

row,Target,fraction of microhomology deletions among edited reads
1,21.0 CGATTGAGAGTCAAACGGGCCAGAAAACTCCGGGAACGGGCCAGAAAACTCCGGGGCATGG,0.183
2,"25.0 (DMSO control at this site: 1-bp insertion 0.017, MH deletion 0.774, edited 0.143) GGGCCTGAATGGTGTGGACATCTACTCGCTGGTGAGCTGGTGACTGAAAACATTCAGTGGC",0.747
3,27.0 CCAGAATTAGAACATATCATCTGGACCCTTTTCCATCTGGACCCTTTTCCAGCACACCCTG,0.156
4,"40.0 (DMSO control at this site: 1-bp insertion 0.072, MH deletion 0.192, edited 0.189) GCGAATCAACTGTTCAACAACAGCAGCAGCCACCTGGAGGACTACAGTGGCCTGTCCGTGT",0.146
5,"42.0 (DMSO control at this site: 1-bp insertion 0.145, MH deletion 0.655, edited 0.132) GGGCTAAACCTATGAGCACAGTAGAACTAAGGGTGGGTGGTGTAGCTAAAGAACTTGACCA",0.653
6,"28.0 (DMSO control at this site: 1-bp insertion 0.035, MH deletion 0.77, edited 0.142) TGGTTCTTCCTTTGTAGAGAGTGTTCATCTGGGAATCTGGGACTTGGATGAGACAATCATT",0.755
7,"2.0 (DMSO control at this site: 1-bp insertion 0.364, MH deletion 0.356, edited 0.125) GGTGCCCCCGAGACCTACGCGAACCGAAATCGATGTCCGGTGCGCAAGCAGGGCTGGCGTC",0.327
8,"4.0 (DMSO control at this site: 1-bp insertion 0.146, MH deletion 0.523, edited 0.125) ACGCCTTAGTGCACGAGTGACGGGATAATGTGGTCTCAGGTAATTGATAGGCTTCCAACTT",0.535
9,"31.0 (DMSO control at this site: 1-bp insertion 0.315, MH deletion 0.329, edited 0.026) ACCTCCACAGGCTGGGTGGCCCGGAGGCTGGGCGGCCCGGAGGCTGGGCTGGGCGAGTATC",0.487
10,"29.0 (DMSO control at this site: 1-bp insertion 0.084, MH deletion 0.745, edited 0.133) TTGATGAACTTCCTCTTCTTCTCATGTCTCCGGTCTCCGGTAGGCCACGTGCATGGCCACT",0.667
11,"17.0 (DMSO control at this site: 1-bp insertion 0.112, MH deletion 0.348, edited 0.058) CCATAGCGCGATAAATATGACGGCTCATCCTGTATGACGGCTCATCCTGTATCAACTGTCC",0.378
12,"45.0 (DMSO control at this site: 1-bp insertion 0.017, MH deletion 0.666, edited 0.101) TTACACAGCATGAACTGCTAGGTGATGATGTCAGATTCGGTTTTACTAACTTCTCCAAAAA",0.614
13,"30.0 (DMSO control at this site: 1-bp insertion 0.074, MH deletion 0.67, edited 0.142) GAGCTGGCATGAGTATTTGTGCCACATGGCTCCCACATGGCTCCACATGCAAGTTTGAAAC",0.599
14,"44.0 (DMSO control at this site: 1-bp insertion 0.181, MH deletion 0.512, edited 0.123) ACACATACCTTCTTCGAGGCAGCCAGCATGATGAGACAGGTCTCCCACAAACACATCGTGT",0.451
15,"20.0 (DMSO control at this site: 1-bp insertion 0.349, MH deletion 0.138, edited 0.084) TACAGGTGTAGACTGGTTACGTGGCTGCGGAATTGACTGGTTACGTGGCTGCGGAATTTTG",0.159
16,"43.0 (DMSO control at this site: 1-bp insertion 0.134, MH deletion 0.714, edited 0.104) AGTTTAACTTACTCCGGCCAAAAAAGAACTGCACCTCTGGAGCGGGTTAGTGGTGGTGGTA",0.663
17,"33.0 (DMSO control at this site: 1-bp insertion 0.008, MH deletion 0.771, edited 0.112) CATTAAGAGCAGCTGCCGGCCCCCAAGTGGACAGAGCTGGCCCTGCTGATTCAACAGTGCA",0.681
